Among all 1,000 compounds or so, about 140 (14%) were called active. No rule for the calls is given here. Not all results are given here.
Assay: thallium flux change in parental CHO cells, counter-screen for KCNQ2 inhibitor project (AID 493029);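 as to activity change: 0% = vehicle negative controls with stimulus buffer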
Conditions: at 10 µM; stronger effect = lower value

Row | SMILES | activity change
1 | COc1ccc(Cl)cc1NC(=O)CN(C)Cc1ccc(OC)c(OC)c1 | inactive
2 | Cc1ccc(C(=O)c2c(NC(=O)c3ccccc3)sc(C)c2C)cc1 | inactive
3 | C=CCn1c(SCC(=O)/C(C#N)=C(\C)N)nc2sc(C)c(C)c2c1=O | inactive
4 | CCc1ccc(-c2nn(-c3ccccc3)cc2CSC(=N)N)cc1 | -31% (active)
5 | CCOC(=O)C(C)Sc1nc2ccccc2c(=O)n1CC1CCCCC1 (stereo unspecified) | -21% (active)
6 | Cc1ccc(C2=Nc3c(ccc4ccccc34)C(c3ccncc3)=NN2)cc1 | inactive
7 | COc1ccc(CN(C)C(C)C(=O)NC2CCCc3ccccc32)cc1 (stereo unspecified) | inactive
8 | Cc1ccc(C(C)C)cc1OCC(=O)Nc1ccccc1N1CCCC1 | inactive
9 | CC(C)N(C(=O)CSc1nc(COc2ccccc2)nc2ccccc12)C(C)C | -42.5% (active)
10 | Cc1ccccc1C(=O)Nc1ccccc1Sc1ccccc1 | inactive
11 | O=C(Nc1ccccc1Cl)/C(Cl)=C(\Cl)S(=O)c1ccccc1 (stereo unspecified) | inactive
12 | CN(Cc1ccccc1F)C(=O)C(Cc1ccccc1)NC(=O)c1ccccc1 (stereo unspecified) | inactive
13 | Cc1ccccc1N1CCN(CC(=O)NCc2ccc(Cl)cc2)CC1 | inactive
14 | COc1cccc(COc2ccc(N(C)S(=O)(=O)c3ccccc3)cc2)c1 | inactive
15 | Fc1ccc2[nH]c3c(N4CCSCC4)ncnc3c2c1 | inactive
16 | CC(C(=O)NCC1CCCCC1)N(C)Cc1cccc(Cl)c1 (stereo unspecified) | -35% (active)

Row | SMILES | activity change
17 | O=C(OCC(=O)N(CCc1ccccc1)Cc1ccccc1)c1ccccc1[N+](=O)[O-] | inactive
18 | C=CS(=O)c1sc(Cl)c(N2CCOCC2)c1[N+](=O)[O-] (stereo unspecified) | -22.5% (active)
19 | Cc1nc2ccccc2c(-c2ccccc2)c1C(=O)c1ccccc1 | inactive
20 | CCOC(=O)N1CCC(N(CCOC)C(=O)Nc2ccc(C)c(C)c2)CC1 | -23.5% (active)
21 | CCc1ccccc1NC(=O)/C(=C/c1ccccc1)c1ccccc1 | inactive
22 | CCc1ccc(-c2cc(C(=O)NCc3ccco3)c3ccccc3n2)s1 | inactive
23 | CC(C)C(NC(=O)OCc1ccccc1)C(=O)OCC(=O)N1C(C)CCCC1C (stereo unspecified) | inactive
24 | CCc1ccc2ncc(C(=O)c3ccccc3)c(N3CCOCC3)c2c1 | inactive
25 | COC(=O)C1=C(C)N(C(C)c2ccccc2)C(=O)/C1=C\c1ccco1 (stereo unspecified) | inactive
26 | O=C(Nc1ccc(Cl)c(Cl)c1)N1CC=C(c2ccccc2)CC1 | inactive
27 | CSCc1cc(N(C)C)nc(SCc2ccc(Cl)cc2Cl)n1 | inactive
28 | CC(C)[C@H](NC(=O)OCc1ccccc1)C(=O)OCc1ccccc1 | inactive
29 | CC(NC(=S)NNS(=O)(=O)c1ccc(C(C)(C)C)cc1)c1ccccc1 (stereo unspecified) | inactive
30 | Cc1cccc(C(=O)OC(C)C(=O)NC2CCCc3ccccc32)c1O (stereo unspecified) | inactive
31 | Cc1ccc(N2C(=O)C3C(c4ccccc4)(C2=O)C3(c2ccccc2)c2ccccc2)cc1 (stereo unspecified) | inactive
